Source: PubChem BioAssay
An excerpt weighted towards active compounds, which were near 12% of everything screened.
FMDV inh: blocks foot and mouth disease virus. FMDV antiviral cell-based qHTS. Potency, µM (doses to about 57.9 µM), without a hit: at the top dose activity change, negative = inhibition, actives largely listed as inhibitors. actives 1.2% (n = 410,000). AID 1159524; calls by dose curve; tested in HEK293T cells; also: read-out not given here; potency is read from the fitted curve at half-maximal effect; % is scaled to controls: 0 for no effect and ±100 for the full control effect; nearly all actives have a fitted effect of over 45% in size
Sm TGR block: S. mansoni TGR enzyme inhibition; purified TGR, DTNB reduction, TNB absorbance 405 nm; Potency, µM (titrated, usually from 114 µM), inactives show at the top dose activity change, negative = inhibition, most hits filed as inhibitors; actives 3% (n = 360,000); AID 485364; active = well fitted inhibition curve with a large enough effect; inconclusive = small, poorly fitted or top-dose-only effect; inactive = no such curve, though single readings can be large or run the other way; also: potency is read from the fitted curve at half-maximal effect; % is scaled to controls: 0 for no effect and ±100 for the full control effect; nearly all actives have a fitted effect of over 60% in size
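Kinetic colorimetric format: TGR-catalysed, NADPH-driven DTNB reduction monitored via TNB absorbance. Enzyme dispensed at 20 nM; compound exposure 15 min at room temperature before reaction start.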
CHX counter: affects cycloheximide protein synthesis inhibition readout, counter-screen. cell reporter, cycloheximide protein synthesis inhibition counterscreen. max response, %. actives 12% (n = 300,000). AID 2314; in the data active = max response mostly above about 13%, no sharp cut-off; inactive = mostly below about 14%; also: read at 38.3 µM for the half of the compounds with a filed dose; 0% is about no effect
Shiga inhibitor: blocks Shiga toxin action in Vero cells; Vero cells, Shiga toxin protein synthesis inhibition reporter; inhibition, % at 38.7 µM; actives 9.2% (n = 290,000); in the data active = inhibition mostly above about 28%, no sharp cut-off; inactive = mostly below about 43%; also: 0% is about no effect
The depositor's hits bear a star; ? = inconclusive; . = no result shown.

SMILES | FMDV inh | Sm TGR block | CHX counter | Shiga inhibitor
Cc1cccc(N2CCN(C(=O)CS(=O)(=O)Cc3nc(-c4ccccc4F)oc3C)CC2C)c1 (stereo not given) | 35.5µM* | -24.1% | -2.3 | -0.5
Cc1ccc(-n2ncc(C(=O)NC3CCN(Cc4ccccc4)CC3)c2C2CCN(C(=O)OC(C)(C)C)CC2)cc1C | -5.4% | 1.2% | . | .
COc1cc(-c2nnc(SCc3cc(=O)oc4cc(C)ccc34)o2)cc(OC)c1OC | 20.3% | -2.3% | 29.0* | 62.8
COc1cccc(Nc2nc3ccc(C(=O)c4ccccc4)cc3n3c(C)nnc23)c1 | -18.9% | 3.8% | . | .
COc1cc(/C=N/Nc2ccc(C(=O)O)cc2)cc(OC)c1OC | 12.8% | -0.7% | 45.0* | 57.6*
COc1ccccc1OCCCn1cc(C#N)c2ccccc21 | -23.5% | 1.9% | 26.7* | 33.9*
CCS(=O)(=O)N1Cc2ccccc2CC1C(=O)Nc1cc(S(C)(=O)=O)ccc1Cl (stereo not given) | 8.0% | -7.8% | -1.8 | -7.5
O=C(Nc1ccc(CN2CCCCC2)cc1)c1ccc(Br)o1 | 39.6% | -9.7% | 30.8* | 79.4*
CN(C)/C=C1/C=C(c2ccccc2)OC1=O | 0.0% | 31.6µM* | 9.0 | -2.8
Cc1cc(C)c(NC(=O)CCCn2c(C)c3cnn(-c4ccccc4)c(=O)c3c2C)c(C)c1 | -21.4% | ? | . | .
O=C(NCC(=O)N1CCCCC1)c1ccc(Cl)cc1Cl | 0.0% | -8.4% | 49.3* | 58.3*
Cc1cc(C)c(C#N)c(SCC(=O)c2cccs2)n1 | 38.7% | 3.0% | 19.4* | 61.3*
CCn1c(CNC(=O)c2ccccc2F)cc2ccccc21 | 22.7% | 1.2% | 23.6* | 142.0*
COc1cccc(CNC(=O)CCn2cccn2)c1 | -22.8% | -1.4% | . | .
Nc1cc(Cl)c2nonc2c1[N+](=O)[O-] | 8.91µM* | 1.41µM* | -3.3 | 21.8
CCOC(=O)C1CCN(C(=O)c2ccc(OC3CCN(C(=O)COC)CC3)cc2)CC1 | 1.8% | -21.3% | 10.7* | 28.2
COc1ccc(C(=O)N2CCCC(CCC(=O)NCc3ccccc3F)C2)c(OC)n1 (stereo not given) | 2.8% | -4.2% | 22.8* | 8.2
CCN(CC)c1ccc(/C=N/NC(=O)c2cc(C)nc3ccccc23)cc1 | ? | 21.7% | 9.8 | 15.4
COc1ccccc1N(CC(=O)NC1CCCC1)C(=O)c1cnn(C(C)C)c1 | -10.3% | -5.3% | 28.3* | 56.2*
N=C1SC(c2ccccc2)C(=O)N1c1ncc(Cc2ccccc2)s1 (stereo not given) | ? | 1.0% | 17.6* | 56.2*
Cc1cccc(OCc2nc(C#N)c(NCc3ccc4c(c3)OCO4)o2)c1 | -9.9% | 3.7% | 41.5* | 56.0
COc1ccc(CN2CCNC(=O)C2CC(=O)NCc2ccc(C)s2)c(OC)c1 (stereo not given) | -18.7% | 31.6µM* | -1.0 | -9.3
Cc1cccc(C(=O)N2CCNC(=O)C2CC(=O)Nc2ccc(F)cc2)c1 (stereo not given) | -26.5% | 2.7% | . | .
CSc1cccc(NC(=O)CCc2ccccc2)c1 | 33.5% | 2.5% | 18.3* | 50.1*
CC(=O)c1c(O)n(-c2cccc(Cl)c2)c(=O)[nH]c1=O (tested in a mixture with another compound) | -24.7% | ? | 1.8 | -3.6
SMILES | FMDV inh | Sm TGR block | CHX counter | Shiga inhibitor
Cc1cccc(Cc2c(C)nc3nc(SCc4ccccc4F)nn3c2C)c1 | 0.8% | 7.5% | . | .
CCOC(=O)c1[nH]c2ccccc2c1NC(=S)Nc1cccc(C)c1 | 25.0% | -23.3% | 31.7* | 26.9
Cc1ccc(CNC(=O)CCC2CCCN(C(=O)c3ccc4c(c3)OCO4)C2)o1 (stereo not given) | 29.1% | 14.1µM* | 12.0 | 12.8
c1cncc(-c2noc(-c3cccc4ccccc34)n2)c1 | 54.4% | -2.2% | 45.3* | 89.2*
COc1ccc(/C=C/c2nnc(NC(=O)COc3ccc(C)cc3)s2)cc1 | -5.6% | 1.2% | 13.9* | -9.3
CCCOc1ccc(C(=O)NCC(c2ccco2)N(C)C)cc1 (stereo not given) | 5.5% | ? | 15.6* | 21.4
CCc1ccc(/C=C2/C(=O)N(c3ccccc3)C(=S)N2CC(=O)OC)s1 | -11.1% | 3.7% | -2.3 | -8.6
CN1/C(=C/C(=O)c2cccs2)Sc2ccccc21 | . | 2.9% | 43.5* | 47.7
CCc1sc(C(=O)Nc2ccc3nc(C)sc3c2)cc1C | 39.5% | . | . | .
O=C(NCc1ccco1)c1ccc(Cn2cc([N+](=O)[O-])cn2)o1 | 7.7% | 51.3% | 1.4 | -2.5
CSc1ccc(CCNC(=O)c2cc(C)nc3c2c(C)nn3-c2ccccc2)cc1 | 12.3% | -4.2% | . | .
COc1cc(NC(=O)C2CCCO2)c(OC)cc1NC(=O)c1ccccc1 (stereo not given) | -3.9% | -11.5% | 2.1 | 21.3
CCc1ccc2ncc3c(-c4ccc(C)cc4)nn(CC(=O)Nc4ccc(C)cc4)c3c2c1 | 5.6% | -2.3% | . | .
O=c1cnc2cnc(OCc3ccccc3)nc2n1Cc1ccc(F)cc1 | -23.2% | . | . | .
Cc1ccc(C=C2C(=O)c3ccccc3C2=O)s1 | 50.2% | -0.2% | 55.9* | 45.1*
CCCCN(C)C(=O)c1cc2cc3ccc(OC)cc3nc2s1 | -50.7% | 14.2% | 25.1* | 56.6*
CN(C)CCNC(=O)c1ccc2c(=O)n(Cc3ccc(Cl)cc3)c(=S)[nH]c2c1 | -9.5% | 44.7µM* | 12.3 | -0.3
O=C(CCNc1cc(Cl)cc(Cl)c1)c1ccco1 | -3.5% | ? | 4.8 | -2.2
COc1cccc2c(=O)ccoc12 | 13.8% | -3.5% | 12.4* | 39.4
CC(=O)Nc1ccc(S(=O)(=O)N[C@@H](C)C(=O)OCC(=O)Nc2ccc3c(c2)OCCO3)cc1 | -9.1% | . | . | .
Cc1cccnc1NC(=O)c1ccc2nc(N)sc2c1 | 3.1% | 1.1% | 27.7* | 72.5*
CN(C)/C=N/C(=S)Nc1ccc(Br)cc1F | 11.8% | -7.0% | 48.9* | 52.3*
Cc1ccc(CC2C(=O)N(c3ccc(C)cc3)C(=O)C2C)cc1 (stereo not given) | 26.2% | -3.6% | 47.4* | 80.2*
O=C(NCCC(=O)N1CCc2ccccc21)c1ccco1 | 58.2% | 8.6% | 30.0* | 75.6*
O=C(N/N=C/c1c(Cl)cccc1Cl)c1ccccc1F | 21.5% | 4.2% | 25.9* | 45.7*
SMILES | FMDV inh | Sm TGR block | CHX counter | Shiga inhibitor
CCN(CC)S(=O)(=O)c1ccc2nc(CCl)[nH]c2c1 | -28.5% | 39.8µM* | 0.8 | 4.6
Cc1cc2c(cc1S(=O)(=O)N(CCO)Cc1ccccc1)OCC(=O)N2 | 5.6% | 4.8% | . | .
CCCCCN1C=CC(=C2C(=O)c3ccccc3C2=O)C=C1 | 2.82µM* | 3.7% | -14.9 | -33.1
CC(=O)c1ccc(NC(=O)c2ccc(N3CCCC3=O)cc2)cc1 | 0.4% | -6.1% | . | .
S=C(Nc1ccc(Cl)cc1)Nc1ccc2cn[nH]c2c1 | 22.4% | . | 8.2 | 20.3
COc1cc2cc(CNc3ccc(C)cc3)c(=O)n(CC(=O)Nc3ccc(F)cc3F)c2cc1OC | 47.2% | ? | . | .
Cc1nc2cc(NC(=O)[C@@H]3C[C@@H](Sc4ccccn4)CN3C3CCCCCC3)ccc2s1 | 12.1% | . | . | .
COc1ccc(C(C(=O)Nc2ccc(C(C)C)cc2)N(C)C(=O)Cc2cccs2)cc1 (stereo not given) | 8.2% | 9.6% | . | .
CCCCC(=O)Nc1ccc(NC(=S)NC(=O)c2ccco2)cc1OC | 14.7% | ? | 5.4 | 24.5
Cc1ccc2c(=O)c(C(=O)c3ccccc3)cn(CC(=O)NCc3ccccc3)c2n1 | -19.8% | 3.9% | . | .
COc1ccc(C(=O)Nc2ccc3c(c2)nc2n3CCSC2)cc1 | 12.4% | -2.9% | 44.7* | 86.0*
CN(C)c1ccc(NC(=O)CSC2=Nc3ccccc3C3=NC(CCC(=O)NCc4cccs4)C(=O)N23)cc1 (stereo not given) | 0.0% | -2.0% | . | .
